From PubChem BioAssay (NCI)
About 83,000 compounds went through this panel and 20% of them were active in at least one assay; those are over-represented in the sample as a whole.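 Note: values are percent growth. 100 is the growth of untreated cells, values between 100 and 0 indicate rising inhibition; between -100 and 0 indicates cell death.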 Values without a mark were called inactive. The source made the active and inactive calls. The calls were made as follows: active = growth percent below 10; inactive = the rest.

The compounds below were run on SK-OV-3 ovarian (assay: NCI-60 one-dose screen, 48 h (100 = growth as untreated, 0 = no growth, -100 = all killed)). Conditions: 10 µM unless noted.

For `CC1=C(C(=O)Nc2ccccc2)C(c2cccc3ccccc23)n2c(nc3ccccc32)N1` (configuration not stated), the growth was -2.39% (active).
For `COc1cc2cc(C(=O)N3C[C@@H](CCl)c4c3cc(OC(=O)N(C)CCSSCCN3CCOCC3)c3ccccc43)[nH]c2c(OC)c1OC`, the growth was -30% (active).
`Clc1ccc2c(NCCNC34CC5CC(CC(C5)C3)C4)ccnc2c1` was tested, and the growth was -83.1% (active).
`Cn1cc(-c2cc(N)n3nc(-c4c[nH]c5ccccc45)cc3n2)c2cc(Br)ccc21` was tested, and the growth was -60% (active).
With `Clc1ccc(-c2nc3c4c(-c5ccccc5)c(-c5ccccc5)n(Cc5ccccc5)c4ncn3n2)cc1` the growth was -10.2% (active).
In the case of `COc1c2c(cc3c1C(CCc1ccccc1)N(C)CC3)OCO2` (configuration not stated), the growth is reported as -6.7% (active).
`Cc1[nH]nc2ccc3nc(-c4cnn(CCO)c4)c4c(c3c12)CCCC4` was tested, and the growth was 9.64% (active).
For `CC[C@]12C=CCN3CC[C@@]4(c5ccc(OC)cc5N(C)[C@H]4[C@@](O)(C(=O)OC)[C@@H]1OC(=O)CCC[P+](c1ccc(OC)cc1)(c1ccc(OC)cc1)c1ccc(OC)cc1)[C@@H]32`, the growth was -85.1% (active).
In the case of `O=C(NN1C(=O)/C(=C/C=C/c2ccc([N+](=O)[O-])o2)SC1=S)c1ccc(O)cc1`, the growth is reported as -98.9% (active).

Compared with `COc1ccc(NC(=O)CSc2nnc(-c3ccc(-c4nc5ccccc5[nH]4)cc3)o2)cc1`, `COc1ccc(-c2nc3ccccc3n2CC(=O)N=Nc2c(O)[nH]c3ccc(Br)cc23)cc1` is lower in growth: 98.2% for the first, 96.8% for the second.

Compared with `CC(=O)C[n+]1cccc2c3ccccc3ccc21`, `Cc1ccc(-c2cc(C(=O)N=Nc3c(O)[nH]c4ccc(F)cc34)c3ccccc3n2)cc1` is lower in growth: 96.1% for the first, 94.3% for the second.

First: CC[C@]12C=CCN3CC[C@]4(C(=C(C(=O)OC)C1)Nc1cc(OC)c([C@@H]5[C@H]6O[C@H]6[C@@]6(CC)CC(C(=O)OC)=C7Nc8cc(O)ccc8[C@@]78CCN5[C@@H]68)cc14)[C@@H]32
Second: COc1ccc(-c2cc(C(=O)N=Nc3c(O)[nH]c4ccc(Cl)cc34)c3ccccc3n2)cc1OC
The growth of the first is lower: 40.2% for the first, 154% for the second.

Compared with `Cc1ccccc1Nc1nnc(-c2c[nH]c3ccccc23)o1`, `Fc1ccc(Nc2nnc(-c3c[nH]c4ccccc34)o2)cc1` is higher in growth: 17.6% for the first, 83.6% for the second.

Compared with `COc1cncc(-c2ccc3ncnc(N4CCc5ccc(Cl)cc54)c3c2)c1`, `COc1ccc(/C=C/c2nc3ccccc3n3c(-c4cccc([N+](=O)[O-])c4)nnc23)cc1` is lower in growth: 27.4% for the first, 25.6% for the second.

First: Cc1nn(-c2ccccc2)c2nc(C)n(CC(=O)N/N=C/c3cccc([N+](=O)[O-])c3)c(=O)c12
Second: O=[N+]([O-])c1cccc(-c2nnc3c(/C=C/c4ccc(F)cc4)nc4ccccc4n23)c1
The growth of the first is lower: 92.8% for the first, 101% for the second.

Compared with `Cc1ccc(S(=O)(=O)Nc2ccc(-c3ccc4c(c3)NC(=O)/C4=C\c3ccc[nH]3)cc2)cc1`, `O=C1Nc2cc(-c3ccc(NS(=O)(=O)c4ccc(C(F)(F)F)cc4)cc3)ccc2/C1=C/c1ccc[nH]1` is lower in growth: 108% for the first, 57.7% for the second.

Compared with `O=C1c2cccc3c(N4CCN(c5ccccc5)CC4)ccc(c23)C(=O)N1c1cccc(-c2nn(-c3ccccc3)cc2-c2nc3ccccc3s2)c1`, `N#C/C(=C1/C(=O)Nc2ccccc21)c1nnc(NC(=O)c2ccc(-n3c(=O)[nH]c4ccccc4c3=O)cc2)s1` is lower in growth: 97.6% for the first, 75.1% for the second.

Going from `COc1ccc(-c2cc(-c3cc(C(C)C)c(O)cc3C)nn2-c2ccc(S(N)(=O)=O)cc2)cc1` to `COc1ccc(N=Nc2c(N)nn3c(-c4ccc5c(c4)C=S=C5)ccnc23)cc1`, the growth rises from 60.5% to 68.7%.

Going from `O=C(c1ccc(O)cc1)C1[C@H](c2ccc(Cl)cc2)[C@@H](c2ccccc2)NC12C(=O)Nc1ccccc12` (some centres not stated) to `C[C@H](NC(=O)c1ccc2c(-c3ccc(C(F)(F)F)cc3)cccc2c1)c1ccccn1`, the growth rises from 43.7% to 64%.

Going from `CN(C(=O)CN1C(=O)/C(=C/c2ccco2)SC1=S)C1CCS(=O)(=O)C1` (configuration not stated) to `CCCN(CCC)S(=O)(=O)c1ccc(C(=O)O)cc1.CCCN(CCC)S(=O)(=O)c1ccc(C(=O)O)cc1.[Cl][Pt+2][Cl].[NH2-].[NH2-]`, the growth falls from 91.3% to 18.8%.

Compared with `COc1cc(C2CC(c3ccc(F)cc3)=Nc3c(N)nc(N)nc3N2)ccc1Oc1nc(Nc2ccc(F)cc2)nc(N(C)C)n1` (configuration not stated), `Cc1cccc(-c2ccccc2Oc2ccc3nnc(Cl)n3n2)c1` is higher in growth: 86.8% for the first, 124% for the second.

Going from `CC(C)C[C@H](NC(=O)CNC(=O)C[C@H]1O[C@@H]2OC3(C)CC[C@H]4[C@H](C)CC[C@@H]([C@H]1C)[C@@]24O3)B(O)O` to `O=C(NNC(=O)c1ccc(OCc2nc3ccc(Cl)cc3[nH]2)cc1)Nc1ccc(Cl)c(Cl)c1`, the growth rises from 25.7% to 77.1%.

Going from `Cc1nc(Nc2ccccn2)sc1C1=NNC(c2ccccc2F)C1` (configuration not stated) to `Cc1ccc(C(=O)Nc2cc(-c3ccccc3)cc(C(F)(F)F)c2)cc1C#Cc1cnc2cccnn12`, the growth rises from 98.3% to 123%.
